Test results taken from the supplement of paper PMC8728848.
The full list was thinned out, with the strongest signals kept by preference.

Legend:
Experiment in all cases: glycan array binding signal (z-score within array); higher = stronger binding
Settings in all cases: glycan notation: IUPAC condensed, linker removed
[1] = molecular target: Fuc(a1-2)Gal(b1-3)[Fuc(a1-4)]GlcNAc
Summary of the method: (§1)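 Glycan array binding is given as a within-array Z-score, which can be read as non-binding when negative. The arrays, 3228 of them, came from the Consortium for Functional Glycomics database and were retained only where the protein sequence was available. Z-scores were averaged across arrays of the same protein sequence at different concentrations or buffers and across linkers.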

[2] = molecular target: Fuc(a1-2)Gal(b1-4)GlcNAc
Summary of the method: as §1

[3] = molecular target: Fuc(a1-2)Gal(b1-4)GlcNAc(b1-2)Man(a1-6)[Gal(b1-4)GlcNAc(b1-2)Man(a1-3)]Man(b1-4)GlcNAc(b1-4)GlcNAc
Summary of the method: as §1

[4] = molecular target: Fuc(a1-2)Gal(b1-4)GlcNAc(b1-3)Gal(b1-4)GlcNAc
Summary of the method: as §1

[5] = molecular target: Fuc(a1-2)[Gal(a1-3)]Gal(b1-3)GlcNAc
Summary of the method: as §1

[6] = molecular target: Fuc(a1-3)GlcNAc
Summary of the method: as §1

[7] = molecular target: Fuc(a1-3)[Gal(b1-4)]GlcNAc(b1-4)Gal(b1-4)[Fuc(a1-3)]GlcNAc(b1-4)Gal(b1-4)[Fuc(a1-3)]GlcNAc
Summary of the method: as §1

[8] = molecular target: Gal(a1-3)Gal(b1-4)Glc
Summary of the method: as §1

[9] = molecular target: Gal(a1-3)[Gal(a1-4)]Gal(b1-4)GlcNAc
Summary of the method: as §1

[10] = molecular target: Gal(b1-4)Glc
Summary of the method: as §1

[11] = molecular target: Gal(b1-4)GlcNAc(b1-6)Gal(b1-4)GlcNAc
Summary of the method: as §1

[12] = molecular target: Gal6S(b1-4)Glc
Summary of the method: as §1

[13] = molecular target: GalNAc(b1-3)Gal(a1-4)Gal(b1-4)GlcNAc
Summary of the method: as §1

[14] = molecular target: GalNAc(b1-3)GalNAc
Summary of the method: as §1

[15] = molecular target: GlcNAc(a1-6)Gal(b1-4)GlcNAc
Summary of the method: as §1

[16] = molecular target: Man(a1-2)Man(a1-3)Man
Summary of the method: as §1

[17] = molecular target: Man(a1-2)Man(a1-3)[Man(a1-6)]Man(a1-6)[Man(a1-2)Man(a1-3)]Man(b1-4)GlcNAc(b1-4)GlcNAc
Summary of the method: as §1

[18] = molecular target: Man(a1-3)[Man(a1-6)]Man(a1-6)[Man(a1-3)]Man
Summary of the method: as §1

[19] = molecular target: Neu5Ac(a2-3)Gal(b1-3)GlcNAc(b1-3)Gal(b1-3)GlcNAc
Summary of the method: as §1

[20] = molecular target: Neu5Ac(a2-3)Gal(b1-3)GlcNAc6S
Summary of the method: as §1

[21] = molecular target: Neu5Ac(a2-6)Gal(b1-4)GlcNAc(b1-2)Man(a1-3)[GlcNAc(b1-2)Man(a1-6)]Man(b1-4)GlcNAc(b1-4)GlcNAc
Summary of the method: as §1

[22] = molecular target: Neu5Ac(a2-6)Gal(b1-4)GlcNAc(b1-2)Man(a1-3)[Neu5Ac(a2-6)Gal(b1-4)GlcNAc(b1-2)Man(a1-6)]Man(b1-4)GlcNAc(b1-4)GlcNAc
Summary of the method: as §1

[23] = molecular target: Neu5Gc(a2-3)Gal(b1-3)GlcNAc
Summary of the method: as §1

[24] = molecular target: Neu5Gc(b2-6)Gal(b1-4)GlcNAc
Summary of the method: as §1

[25] = molecular target: Fuc(a1-2)Gal6S(b1-4)GlcNAc
Summary of the method: as §1

[26] = molecular target: Fuc(a1-2)[Gal(a1-3)]Gal(b1-4)Glc
Summary of the method: as §1

[27] = molecular target: Fuc(a1-2)[Gal(a1-3)]Gal(b1-4)GlcNAc
Summary of the method: as §1

[28] = molecular target: Fuc(a1-3)[Gal(b1-4)]Glc6S
Summary of the method: as §1

[29] = molecular target: Fuc(a1-3)[Gal(b1-4)]GlcNAc(b1-3)Gal(b1-3)[Fuc(a1-4)]GlcNAc
Summary of the method: as §1

[30] = molecular target: Gal(a1-3)Gal(b1-4)[Fuc(a1-3)]GalNAc
Summary of the method: as §1

[31] = molecular target: Gal(a1-4)Gal(b1-4)Gal
Summary of the method: as §1

[32] = molecular target: Gal(a1-4)Gal(b1-4)GalNAc
Summary of the method: as §1

[33] = molecular target: Gal(b1-3)Gal
Summary of the method: as §1

[34] = molecular target: Gal(b1-3)[Fuc(a1-4)]GlcNAc(b1-3)Gal(b1-4)GlcNAc
Summary of the method: as §1

[35] = molecular target: Gal(b1-4)GlcNAc(b1-3)Gal(b1-4)GlcNAc
Summary of the method: as §1

[36] = molecular target: Gal3S(b1-3)[Fuc(a1-4)]GlcNAc
Summary of the method: as §1

[37] = molecular target: GalNAc(a1-3)GalNAc
Summary of the method: as §1

[38] = molecular target: GlcNAc(b1-2)Man(a1-3)[GlcNAc(b1-2)Man(a1-6)]Man(b1-4)GlcNAc(b1-4)GlcNAc
Summary of the method: as §1

[39] = molecular target: GlcNAc(b1-3)Gal
Summary of the method: as §1

[40] = molecular target: GlcNAc(b1-3)GalNAc
Summary of the method: as §1

[41] = molecular target: GlcNAc(b1-6)GalNAc
Summary of the method: as §1

[42] = molecular target: Neu5Ac(a2-3)Gal(b1-4)GlcNAc(b1-3)Gal(b1-4)GlcNAc
Summary of the method: as §1

[43] = molecular target: Neu5Ac(a2-3)Gal(b1-4)[Fuc(a1-3)]GlcNAc(b1-3)Gal
Summary of the method: as §1

[44] = molecular target: Neu5Ac(a2-3)Gal(b1-4)[Fuc(a1-3)]GlcNAc(b1-3)Gal(b1-4)GlcNAc
Summary of the method: as §1

[45] = molecular target: Neu5Ac(a2-3)Gal6S(b1-4)GlcNAc
Summary of the method: as §1

[46] = molecular target: Neu5Ac(a2-8)Neu5Ac(a2-3)[GalNAc(b1-4)]Gal(b1-4)Glc
Summary of the method: as §1

[47] = molecular target: Neu5Gc(a2-6)Gal(b1-4)GlcNAc
Summary of the method: as §1

B1: Mannose Binding Protein (Lactobacillus plantarum) (protein)
chain: AERSEAALTHVDKDNFLKYFSLNGSATYDAKTGIVTITPNQNNQVGNFSLTSKIDMNKSFTLTGQVNLGSNPNGADGIGFAFHSGNTTDVGNAGGNLGIGGLQDAIGFKLDTWFNSYQAPSSDKNGSEISSTNSNGFGWNGDSANAPYGTFVKTSNQEISTANGSKVQRWWAQDTGESQALSKADIDGNFHDFVVNYDGATRTLTVSYTQASGKVLTWKTTVASSYQAMAMVVSASTGAAKNLQQFKLTSFDFQEAATVNVKYVDTTGHQLAQG
glycan array binding signal (z-score) [1]: -0.167
glycan array binding signal (z-score) [2]: -0.102
glycan array binding signal (z-score) [3]: -0.749
glycan array binding signal (z-score) [4]: -0.358
glycan array binding signal (z-score) [5]: -0.696
glycan array binding signal (z-score) [6]: -0.141
glycan array binding signal (z-score) [7]: -0.071
glycan array binding signal (z-score) [8]: 13.6
glycan array binding signal (z-score) [9]: -0.551
glycan array binding signal (z-score) [10]: -0.319
glycan array binding signal (z-score) [11]: -0.654
glycan array binding signal (z-score) [12]: 0.521
glycan array binding signal (z-score) [13]: 4.17
glycan array binding signal (z-score) [14]: 2.15
glycan array binding signal (z-score) [15]: -0.056
glycan array binding signal (z-score) [16]: 3.36
glycan array binding signal (z-score) [17]: 0.227
glycan array binding signal (z-score) [18]: 1.77
glycan array binding signal (z-score) [19]: -0.526
glycan array binding signal (z-score) [20]: -0.327
glycan array binding signal (z-score) [21]: -0.444
glycan array binding signal (z-score) [22]: -0.324
glycan array binding signal (z-score) [23]: -0.785
glycan array binding signal (z-score) [24]: 1.04

B2: IDGF2 (Drosophila melanogaster), Q9V3D4 (protein)
chain: MKAWIWFTFVACLFAASTEAASNLVCYYDSSSYTREGLGKLLNPDLEIALQFCSHLVYGYAGLRGENLQAYSMNENLDIYKHQFSEVTSLKRKYPHLKVLLSVGGDHDIDPDHPNKYIDLLEGEKVRQIGFIRSAYDLVKTYGFDGLDLAYQFPKNKPRKVHGDLGLAWKSIKKLFTGDFIVDPHAALHKEQFTALVRDVKDSLRADGFLLSLTVLPNVNSTWYFDIPALNGLVDFVNLATFDFLTPARNPEEADYSAPIYHPDGSKDRLAHLNADFQVEYWLSQGFPSNKINLGVATYGNAWKLTKDSGLEGVPVVPETSGPAPEGFQSQKPGLLSYAEICGKLSNPQNQFLKGNESPLRRVSDPTKRFGGIAYRPVDGQITEGIWVSYDDPDSASNKAAYARVKNLGGVALFDLSYDDFRGQCSGDKYPILRAIKYRLHHHHHH
glycan array binding signal (z-score) [1]: -0.463
glycan array binding signal (z-score) [4]: -0.26
glycan array binding signal (z-score) [25]: -0.274
glycan array binding signal (z-score) [5]: 8.27
glycan array binding signal (z-score) [26]: 6.99
glycan array binding signal (z-score) [27]: 7.65
glycan array binding signal (z-score) [28]: 0.706
glycan array binding signal (z-score) [29]: 0.936
glycan array binding signal (z-score) [7]: -0.319
glycan array binding signal (z-score) [30]: -0.365
glycan array binding signal (z-score) [9]: -0.273
glycan array binding signal (z-score) [31]: -0.196
glycan array binding signal (z-score) [32]: -0.481
glycan array binding signal (z-score) [33]: 0.071
glycan array binding signal (z-score) [34]: 0.056
glycan array binding signal (z-score) [35]: -0.325
glycan array binding signal (z-score) [36]: 0.072
glycan array binding signal (z-score) [37]: -0.398
glycan array binding signal (z-score) [38]: -0.223
glycan array binding signal (z-score) [39]: 0.066
glycan array binding signal (z-score) [40]: 0.032
glycan array binding signal (z-score) [41]: -0.197
glycan array binding signal (z-score) [16]: -0.128
glycan array binding signal (z-score) [42]: -0.3
glycan array binding signal (z-score) [43]: 0.239
glycan array binding signal (z-score) [44]: 0.148
glycan array binding signal (z-score) [45]: -0.073
glycan array binding signal (z-score) [46]: -0.271
glycan array binding signal (z-score) [47]: 0.622
